# Assay results from PubChem BioAssay (NCATS).
# Records with an inconclusive call do not appear. Calls of active or inactive are those of the source. Calls follow the shape of the dose curve; as a rule, active = well fitted inhibition curve with a large enough effect; inconclusive = small, poorly fitted or top-dose-only effect; inactive = no such curve, though single readings can be large or run the other way. Where a SMILES comes first, the peptide text is derived from it. [ ]: non-standard residue; d: D form. Hyp = O=C(O)[CH]1C[CH](O)CN1; Phe(ol) = N[CH](CO)Cc1ccccc1; Iva = CC[C](C)(N)C(=O)O; Aib = CC(C)(N)C(=O)O
# Tested on: Zika virus NS2B-NS3 protease (linked construct)
# Assay: Primary screen NINDS Rhodamine qHTS for Zika virus inhibitors (AID 1347160); also: nearly all actives have a fitted effect of over 55% in size
# Conditions: purified NS2B-NS3 protease, Rhodamine110 substrate fluorescence; series mostly up to 57.1 µM; activity change, negative = inhibition: at the top concentration
# Description: Avindra Nath, Ph.D., National Institute of Neurological Disorders and Stroke (NINDS), Bethesda, MD
# Radhakrishnan Padmanabhan, Ph.D., Georgetown University (GU), Washington D.C.
# Zika Virus causes congenital defects, including microcephaly and is associated with Guillain-Barre syndrome, eningoencephalitis and myelitis in infected adult. […] Using a target-based approach, we hope to establish a screening paradigm to uncover novel, cell-active NS2B-NS3 protease (Zika Virus) specific inhibitors from NCATS' collection of small molecules using qHTS.
# Four assay panel was created to identify potential Zika Virus inhibitors. Namely, (1) GU unlinked NS2B-NS3 AMC tagged protease qHTS, (2) GU unlinked NS2B-NS3 Rhodamine tagged protease qHTS, (3) NINDS linked NS2B-NS3 AMC tagged protease qHTS, (4) NINDS linked NS2B-NS3 Rhodamine tagged protease qHTS. Active compounds were re-acquired and re-screened to confirm inhibition. Inhibitors were further screened against various confirmatory and counterscreens in dose response format.
# Early Translation Branch (ETB)
# National Center for Advancing Translational Sciences (NCATS), Rockville, MD
# National Institute of Health (NIH), Bethesda, Maryland
# For the linked assay, Nath lab (NINDS) provided the purified linked NS2B-NS3 protease which is consists of hydrophilic domain of NS2B linked to the NS3 protease domain by a flexible (-[…]-) linker. Control compound aprotinin is obtained from Thermo Scientific (#78432; Waltham, Massachusetts). Rhodamine110 substrate ([N-Cbz]-Nle-Lys-Arg-Arg-Rhod110-Arg-Arg-Lys-Nle-[N-Cbz]) was purchased from either Genscript or Bachem.
# 1536-well Protease (Rhodamine110 Substrate) Assay:
# Briefly, 3 microL of enzyme (25 nM final concentration), in assay buffer (10 mM Tris-HCl pH 8.0 with 0.01% Tween 20) were dispensed into a 1,536-well solid-bottom black plate (Greiner Bio One, Monroe, NC). Twenty-three nL of compounds (final concentration range 7.28 nM to 114 microM) or control Aprotinin (final concentration range 3.47 nM to 114 microM) were transferred via Wako Pin-tool (Wako Automation, Richmond, VA). Samples were incubated (room temperature, protected from light) for 15 minutes followed by a 1 microL Rhodamine110 substrate addition (1.5 microM final concentration). Plates were then immediately read on a ViewLux High-throughput CCD imager (PerkinElmer, Waltham, MA) equipped with FITC fluorescence optics (480(20) nm excitation, 540(25) nm emission), then incubated (room temperature, protected from light) for 15 minutes (~15% conversion). The change in fluorescence intensity over the 15-minute reaction period was normalized against no-inhibitor and no-enzyme controls and the resulting percent inhibition data were fitted to a 4-parameter Hill equation. Aprotinin was used as intraplate control.
# % is scaled to controls: 0 for no effect and ±100 for the full control effect; potency is read from the fitted curve at half-maximal effect.
Structure (SMILES),outcome,"activity change, negative = inhibition",Potency
COc1cc(C(N)=O)nc(-c2ccccn2)c1O,inactive,,
Clc1ccc(Nc2nc3ccccc3c3nc(C4CCCCC4)[nH]c23)cc1Cl,inactive,,
CCn1c(=O)c(-c2ccc(Cl)cc2Cl)cc2cnc(Nc3ccc(N4CCNCC4)c(F)c3)nc21,,42.6% (inactive),
C=C1C(=O)OC2CC(C)=C(C(C)CCCOC(C)=O)C(OC(=O)CC(C)CC)C12 (stereo not given),,-13.9% [at 33.1 µM] (inactive),
CCC(C)(NC(=O)C(CCC(N)=O)NC(=O)C1CC(O)CN1C(=O)C(C)(C)NC(=O)C(C)(C)NC(=O)C(CC(C)C)NC(=O)CNC(=O)C(NC(=O)C(C)(C)NC(=O)C(C)(C)NC(=O)C(C)(C)NC(=O)C(Cc1ccccc1)NC(C)=O)C(C)C)C(=O)N1CC(O)CC1C(=O)NC(C)(C)C(=O)NC(CO)Cc1ccccc1 (stereo not given) (Ac-F[Aib][Aib][Aib]VGL[Aib][Aib][Hyp]Q[Iva][Hyp][Aib][Phe(ol)]; configuration not given here),inactive [at 10.7 µM],,
O=C(O)c1ccc(S(=O)(=O)N(Cc2ccc(OC(F)(F)F)cc2)c2ncc(C(F)(F)F)cc2Cl)cc1,,,4.47 µM (active)
CN[C@@H]1[C@H](O[C@H]2[C@H](O[C@@H]3[C@@H](O)[C@H](O)[C@@H](N=C(N)N)[C@H](O)[C@H]3N=C(N)N)O[C@@H](C)[C@]2(O)CO)O[C@@H](CO)[C@H](O)[C@H]1O,,38% (inactive),
Cc1ccccc1C(C(=O)NC1CCCCC1)N(C(=O)Cn1cnc2ccccc21)c1cccc(F)c1 (stereo not given),,15.6% (inactive),
CN(C)CCOc1cc(NS(=O)(=O)c2c(Cl)cc(C(F)(F)F)cc2Cl)ccc1Cl,inactive,,
CC(=O)OC(C)(C)/C=C/C(=O)C(C)(O)C1C(O)CC2(C)C3CC=C(C(C)(C)C(=O)O)C(CC(=O)O)C3(C)C(=O)CC12C (stereo not given),,32.2% [at 15.1 µM] (inactive),
COCCCNC(=O)c1ccc(Cn2c(=O)c3ccccc3n(Cc3ccc(C(C)C)cc3)c2=O)cc1,,3.63% (inactive),
C[C@@H](NC(=O)C(=O)c1c[nH]c2ccc([N+](=O)[O-])cc12)c1ccccc1,,3.81% (inactive),
O=C(OC1CN2CCC1CC2)N1CCc2ccccc2C1c1ccccc1 (stereo not given),,88.1% (inactive),
COc1ccc(-c2ccc3c(N4CCOCC4C)nc(N4CCOCC4C)nc3n2)cc1CO (stereo not given),,4.76% (inactive),
CC(=O)OC[C@]12[C@H](OC(C)=O)[C@H](OC(=O)c3ccccc3)[C@@H]3[C@@H](OC(C)=O)[C@]1(OC3(C)C)[C@H](C)C[C@H](OC(C)=O)[C@@H]2OC(=O)c1ccccc1,,22.7% [at 15.1 µM] (inactive),
COc1ccc(C(=O)O[C@H]2C=COC=C3C=C4C(=O)N(C)C(=S)C(=O)N4[C@@H]32)cc1Oc1cc(C=O)ccc1O,,-14.5% [at 33.1 µM] (inactive),
O=c1cc(OCc2ccc(F)cc2)ccn1-c1ccc(OCCN2CCCC2)cc1,,37.3% (inactive),
Nc1nc(NC2CC2)cc(-c2cccc(Cl)c2Cl)n1,inactive,,
CC(C)n1nc(C#Cc2ccccc2)c2c(N)ncnc21,,18.9% (inactive),
CC(C)(N)c1ncc(-c2ccc(OC(F)(F)F)cc2)[nH]1,,88.1% (inactive),

Structure (SMILES),outcome,"activity change, negative = inhibition",Potency
O=C(Nc1ccnc(NC(=O)C2CC2)c1)c1c(Cl)cccc1Cl,,20.5% (inactive),
CC(=O)c1ccc2c(c1)[C@H](NC(=O)c1ccc(F)c(Cl)c1)[C@H](O)C(C)(C)O2,inactive,,
CCOC(=O)CCNc1cc(N2CCc3ccccc3CC2)nc(-c2cccnc2)n1,,18% (inactive),
Cc1cc(CS(=O)(=O)c2ccccc2)cc(OCc2ccc(CN3CCCC3CO)cc2)c1 (stereo not given),,73% (inactive),
C=C(C(=O)OC)[C@@H]1CC=C2C=CC(=O)[C@H](C)[C@@]2(C)C1,,9.56% (inactive),
CCc1cccc(CC)c1-n1c(C=C(C)C)c(C(=O)N2CCNCC2)cc(-c2nc(-c3ccc(C(F)(F)F)cc3)cs2)c1=O,,209% [at 33.1 µM] (inactive),
COc1ccc(C[C@H]2COC(=O)[C@@H]2Cc2ccc(O[C@@H]3O[C@H](CO)[C@@H](O)[C@H](O)[C@H]3O)c(OC)c2)cc1OC,inactive [at 33.1 µM],,
COc1cc(CN(CCN)C(=O)c2cccs2)ccc1OCc1ccccc1,,142% (inactive),
CCC(C(C)O)n1ncn(-c2ccc(N3CCN(c4ccc(OCC5COC(Cn6cncn6)(c6ccc(F)cc6F)C5)cc4)CC3)cc2)c1=O (stereo not given),inactive,,
O=S(=O)(c1ccc(Cl)cc1)N1CCN(c2ccnc3cc(Cl)ccc23)CC1,,-1.72% (inactive),
COC(=O)C[C@H]1[C@]2(C)C3=C(C)[C@H](c4ccoc4)C[C@H]3O[C@@H]2[C@H](O)C2[C@](C)(C(=O)OC)C=CC(=O)[C@@]21C (stereo not given in full),,11.7% [at 33.1 µM] (inactive),
COc1ccc(-c2cnc3c(-c4cccc5ncccc45)cnn3c2)cc1,,9.92% (inactive),
COc1c(C)cc(NC(=O)c2nn(Cc3ccc(F)cc3)c3c2CN(C(=O)c2ccc[nH]2)C[C@]3(C)C(N)=O)cc1C,,7.08% [at 15.1 µM] (inactive),
C=C(C)C(=O)OC1CC2(C)OC(=CC2=O)C(=C)CC2OC(=O)C(=C)C12 (stereo not given),,24.8% [at 33.1 µM] (inactive),
O=c1[nH]c2ccccc2n1CCN1CCN(c2cccc(C(F)(F)F)c2)CC1,,10.7% (inactive),
C[C@H]1CC[C@@]2(OC1)O[C@H]1CC3[C@@H]4CC[C@@H]5C[C@@H](O[C@@H]6O[C@H](CO)[C@@H](O[C@@H]7O[C@@H](C)[C@H](O)[C@@H](O)[C@H]7O)[C@H](O)[C@H]6O[C@@H]6O[C@H](CO)[C@@H](O)[C@H](O)[C@H]6O)CC[C@]5(C)C4CC[C@]3(C)[C@H]1[C@@H]2C (stereo not given in full),inactive [at 15.1 µM],,
CCCOc1ccc(S(=O)(=O)N2CCN(CCO)CC2)cc1-c1nc2c(CCC)cn(CC)c2c(=O)[nH]1,,120% (inactive),
CN(C)CCn1cc(-c2ccc(F)cc2)c(-n2cccc2)n1,,-20.1% (inactive),
CO[C@@H]1[C@H](O)CCC2(CO2)[C@H]1[C@@]1(C)O[C@@H]1CC=C(C)C (stereo not given in full),,19.4% (inactive),
CC[C@@H](C)Nc1cc(C(=O)NC2CC3CC[C@@H](C2)N3c2ccc(C(=O)C3CC3)cn2)c(C)cc1C(N)=O (stereo not given in full),,-16.5% (inactive),
